DT40 TDP1 no CPT: qHTS for Inhibitors of human tyrosyl-DNA phosphodiesterase 1 (TDP1): qHTS in cells in absence of CPT; DT40 Tdp1-/- hTDP1 cells, no CPT, ATP luminescence, 48 h; Potency, µM (highest dose often 46.2 µM), most hits filed as inhibitors; actives 15% (n = 420,000); AID 686978, 2013; note: nearly all actives have a fitted effect of over 55% in size
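Compound effects on proliferation are scored in DT40 Tdp1-/-;hTDP1 cells in the absence of CPT. ATP levels (CellTiter-Glo luminescence) are recorded after a ≥48 hr, 37 °C incubation.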
TDP1 cell CPT: growth inhibition of DT40 Tdp1-/-;hTDP1 cells with camptothecin (screen for TDP1 inhibitors) | chicken DT40 Tdp1-/-;hTDP1 cells + 20 nM CPT, ATP luminescence, 48 h | Potency, µM (series often up to 46.2 µM), actives largely listed as inhibitors | actives 12% (n = 420,000) | AID 686979; note: nearly all actives have a fitted effect of over 55% in size
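Chicken DT40 Tdp1-/- cells complemented with human TDP1, 400 cells/well, exposed to compounds plus 20 nM camptothecin for at least 48 h at 37 C; viability read as ATP content by CellTiter-Glo luminescence.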
IL1B secr inh: blocks inflammasome-driven IL-1 beta release; activity change, % at 57.5 µM; THP-1 LPS/ATP IL-1B secretion, AlphaLISA, 16 h; hits give low values; AID 743279; actives 4.7% (n = 360,000); in the data active = activity change below about -50%; inconclusive = mostly about -30% to -49%
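THP-1 cells pretreated 1 hr with compounds (up to 57.5 uM final), then stimulated with LPS (250 ng/mL final) plus ATP (1.25 mM final); secreted IL-1B measured by AlphaLISA after 16 hr, decreased signal indicating inhibition.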
HepG2 viability: kills HepG2 cells in TGF-b inhibitor counter-screen; actives 0.76% (n = 410,000); HepG2 CAGA-GFP viability, ATP luminescence, 18 h; Potency, µM (highest dose often 46.1 µM), most hits filed as cytotoxic
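CellTiter-Glo luminescence gave cytotoxicity after 18 hours at 37 degrees C. The cells were HepG2 CAGA-GFP in 1% FBS DMEM, stimulated with 500 pg/mL TGF-beta after compound addition. %Activity was normalised to no-cell wells (complete cell-killing) and DMSO (no toxicity), and curves were fitted and classified.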
TGFb SMAD3 inh: inhibitors of TGF-b signaling | actives 1.2% (n = 410,000) | HepG2 CAGA-GFP TGF-b/SMAD3 reporter, GFP fluorescence, 18 h; TGF-beta stimulated, 500 pg/mL final | AID 588855 | Potency, µM (series often up to 46.1 µM), hits mostly inhibitors; note: nearly all actives have a fitted effect of over 65% in size
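Read-out: total well GFP (ex488/em500-530) summed from mean per-cell fluorescence. Cells: HEPG2 CAGA-GFP, 1% FBS DMEM, 18 h at 37 degrees C with 500 pg/mL final TGF-beta. Unstimulated wells served as the full-inhibition control; stimulated DMSO wells = 0%.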
TDP1 block: inhibitors of human tyrosyl-DNA phosphodiesterase TDP1. Q9NUW8. recombinant TDP1, AlphaScreen DNA substrate cleavage. Potency, µM (series often up to 130 µM), most hits filed as inhibitors. actives 0.28% (n = 350,000). AID 485290; note: nearly all actives have a fitted effect of over 40% in size
Target sequence (Q9NUW8 whole entry, looked up): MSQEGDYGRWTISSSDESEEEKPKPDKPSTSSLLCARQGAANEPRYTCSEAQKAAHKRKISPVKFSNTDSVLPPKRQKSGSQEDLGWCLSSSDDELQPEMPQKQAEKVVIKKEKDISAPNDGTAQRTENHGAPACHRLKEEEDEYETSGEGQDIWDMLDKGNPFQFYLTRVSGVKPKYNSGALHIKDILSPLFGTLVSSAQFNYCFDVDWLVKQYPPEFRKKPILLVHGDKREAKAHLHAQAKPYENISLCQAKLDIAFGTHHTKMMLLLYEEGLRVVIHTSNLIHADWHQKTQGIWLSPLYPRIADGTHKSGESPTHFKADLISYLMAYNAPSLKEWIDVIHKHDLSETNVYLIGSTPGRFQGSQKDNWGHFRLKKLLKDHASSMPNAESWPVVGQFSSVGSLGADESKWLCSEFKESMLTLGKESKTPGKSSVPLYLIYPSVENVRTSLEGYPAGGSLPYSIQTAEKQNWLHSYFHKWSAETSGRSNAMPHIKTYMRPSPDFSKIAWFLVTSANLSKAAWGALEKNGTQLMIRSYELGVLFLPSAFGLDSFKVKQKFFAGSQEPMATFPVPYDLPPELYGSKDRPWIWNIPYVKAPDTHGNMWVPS
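Recombinant E. coli-expressed Tdp1 (1 nM) preincubated with compound 15 min at RT, then 5'-biotin/3'-phosphotyrosine-FITC DNA substrate (15 nM) added for 5 min. AlphaScreen beads (10 ug/ml) added, 10 min RT; tyrosine-FITC cleavage read as signal loss.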
A number is an active result; n = inactive; u = inconclusive; x = no result shown; [ ] = another dose, or the depositor's remark. Rows were chosen to be rich in hits. Some 19% of all compounds tested hit in one or more screens of this group. Unless noted, calls come from the whole dose curve; as a rule, active = well fitted curve in the direction sought with a large enough effect; inconclusive = small, poorly fitted or top-dose-only effect, or another doubt; inactive = no such curve, though single readings can be large; an effect the other way counts as inactive or inconclusive.

SMILES | DT40 TDP1 no CPT | TDP1 cell CPT | IL1B secr inh | HepG2 viability | TGFb SMAD3 inh | TDP1 block
COc1ccc2[nH]cc(S(=O)(=O)c3ccc(F)cc3)c(=O)c2c1 | u | u | n | n | n | n
Cc1ccc(NC(=O)c2ccc3oc(=O)c(S(=O)(=O)c4ccccc4)cc3c2)cc1C | n | n | x | n | n | n
CCOc1ccc2[nH]c3c(=O)n(CCc4ccc(OC)cc4)cnc3c2c1 | n | n | n | n | n | n
CC(C)c1ccc(CNC(=O)c2ccc(N3CCCC3)c(NC(=O)NCc3ccc(F)cc3)c2)cc1 | u | u | x | n | n | n
COc1ccc(CCNC(=O)C2CC3Cn4c(nc5ccccc54)C3N2Cc2ccccc2)cc1 (centres undefined) | 18µM | u | n | n | u | x
CCCOc1ccc(C(=O)Nc2ccc3oc(-c4ccncc4)nc3c2)cc1 | u | u | x | n | n | n[12.3 µM]
CCOC(=O)C1CCN(c2nc(-c3ccc(Br)cc3)nc3ccccc23)CC1 | 4.1µM | 5.8µM | n | n | u | n
O=C(OCN1C(=O)c2ccccc2C1=O)c1ccc(Cl)nc1 | n | n | n | n | n | n
CCn1cc(C(=O)NCCc2ccc(Cl)cc2)c(=O)c2cc(S(=O)(=O)N3CCc4ccccc4C3)ccc21 | u | n | x | n | u | n
Cc1ccccc1-c1nc(CN2CCC(C(=O)N3CCN(c4ccccn4)CC3)CC2)c(C)o1 | u | 23µM | n | n | n | n
COc1ccc(-c2ccc(SCC(=O)Nc3nccs3)nn2)cc1OC | u | n | n | n | n | 79.4µM
CCc1nc2ccc(C(=O)Nc3cc(-c4ccccc4)ccc3OC)cn2c1N(CC)CCN(C)C | 18µM | 16µM | n | 14µM | u | x
CCN(C(=O)c1cc2cc3ccc(OC)cc3nc2o1)c1cccc(C)c1 | 16µM | 23µM | x | n | n | n
COc1ccccc1S(=O)(=O)N1CCN(S(=O)(=O)c2ccccc2C#N)CC1 | n | n | n | n | n | n
Cc1c(Br)cnc2ccccc12 | n | n | x | n | n | x
COc1ccc(C(=O)c2cc([N+](=O)[O-])ccc2N2CCCC2)cc1 | 5.2µM | 3.3µM | n | n | n | n
Cn1c(-c2ccc(S(=O)(=O)N3CCCC3)cc2)csc1=Nc1ccc(Cl)c(Cl)c1 | 4.1µM | 9.2µM | x | n | u | n[12.3 µM]
Cc1ccc(C2Nc3ccc4ccccc4c3C3=C2C(=O)CC(C)(C)C3)o1 (centres undefined) | u | u | -52 | n | n | n
CCCCc1nc2ccccc2c(=O)n1NC(=O)c1c(O)c2c(n(CC(C)C)c1=O)CCCC2 | 9.2µM | 14.6µM | n | n | n | n
Cc1cc(C)c(OCC(=O)OCC(=O)NNC(=O)c2ccccc2F)c(C)c1 | n | n | n | n | n | n
COc1ccc(NC(=O)C(c2ccccc2)n2c(=O)c(-c3cc4ccccc4[nH]3)nc3ccccc32)cc1 (centres undefined) | 16µM | 16µM | n | x | x | x
COc1cccc(-c2cnc(C(O)c3ccc(C)cc3)[nH]2)c1 (centres undefined) | n | n | n | n | n | x
COc1ccc(CNCCC(c2ccc(F)cc2)c2ccc(OC)cc2)cc1 (centres undefined) | 10µM | 12µM | x | n | u | n
Cc1ccc(C(=O)/C=C/c2ccco2)c(O)c1 | n | u | n | n | n | n
CCOc1ccc(NS(=O)(=O)c2ccc(C(=O)N(C)Cc3cccc(OC)c3OC)cc2)cc1 | 15µM | 15µM | n | n | n | n
SMILES | DT40 TDP1 no CPT | TDP1 cell CPT | IL1B secr inh | HepG2 viability | TGFb SMAD3 inh | TDP1 block
COc1ccc(Cn2c(=O)c3oc4ccccc4c3n(Cc3cccc(C)c3)c2=O)cc1 | n | n | x | n | n | n
CCCOc1ccc(F)cc1-c1cc(C(=O)NCc2cc(C(F)(F)F)cc(C(F)(F)F)c2)[nH]n1 | u | u | n | n | n | x
Cn1c(=O)n(Cc2ccccc2)c(=O)c2c1nc1n2CCCN1C1CCCCC1 | n | n | n | n | n | x
Cc1c(C(=O)NCc2ccc(Cl)cc2)oc2ccc3c(c12)C(=O)CC(C)(C)O3 | 14.6µM | u | x | n | x | n
COC(=O)C1=C[C@@H](C(=O)OC)[C@H]2C3=C(C(=O)[C@@]2(C)NC(=O)c2ccccc2)[C@H](C)C(C(=O)OC)=C(C(=O)OC)[C@@H]3C1 | x | x | x | n | n | n
CN1CCN(CC(O)COc2ccc(C34CC5CC(CC(C5)C3)C4)cc2)CC1 (centres undefined) | 13µM | u | -99 | n | u | n
CCN(C(=O)c1ccc(NC(C)=O)cc1)c1ccccc1 | n | n | n | n | n | n
Cc1ccc(S(=O)(=O)c2nc(-c3cccs3)oc2SCc2ccc(F)cc2)cc1 | 10µM | 16µM | x | n | n | n
O=C(COC(=O)c1cc[n+]([O-])cc1)Nc1c(Cl)cccc1C(F)(F)F | n | n | n | n | n | x
COc1ccc(CNC(=O)C(=O)NCC2OCCN2S(=O)(=O)c2ccc(F)cc2)cc1 (centres undefined) | n | n | n | n | n | n
Cc1cccn2c(=O)c(/C=C(\C#N)C(N)=O)c(N3CCN(c4cccc(Cl)c4)CC3)nc12 | u | u | n | n | u | x
CC(C)C1Nc2c(O)cc(Cl)c([N+](=O)[O-])c2C2C=CCC21 (centres undefined) | u | u | n | n | 12.6µM | n
CSc1ncc(Cl)c(C(=O)Nc2ccc(S(=O)(=O)N3CCC(C)CC3)cc2)n1 | 23µM | 23µM | x | n | u | n
CCCCn1cnc2c(SCc3ccc(Br)cc3)nc(N)nc21 | u | u | -83.9 | n | n | x
CCC(=O)N1CCN(c2nnc(-c3ccccc3)c3ccccc23)CC1 | n | n | n | n | n | x
Cc1c2cnn(CC(=O)N3CCN(c4ccc(F)cc4)CC3)c(=O)c2c(C)n1Cc1ccccc1F | 18µM | 21µM | x | n | u | n
O=C(Nc1ccc(Br)cc1F)N1CCC2(CC1)Oc1ccccc1C(=O)N2Cc1ccccc1F | 16µM | u | x | n | x | n
COc1ccc(OC)c(/C=C/C(=O)Nc2cccc(S(=O)(=O)N3CCCC3)c2)c1 | 29µM | 23µM | n | n | n | n
CN(C(=O)COC(=O)CSc1ccccc1)c1c(N)n(Cc2ccccc2)c(=O)[nH]c1=O | n | n | n | n | n | x
